Experimental data as given in PubChem BioAssay (Tox21).
A number with no mark means an inactive call. Results filed as inconclusive are left out. Entries that show only a call come without a potency. Active and inactive are the calls of the source. Calls come from the whole dose curve.

Legend:
[1] = target: Acetylcholinesterase (Homo sapiens) (UniProt P22303); test: Acetylcholinesterase (AChE) small molecule antagonists: colormetric cell-based qHTS assay (AID 1347395); note: nearly all actives have a fitted effect of over 30% in size; note: potency is the fitted concentration of half-maximal effect
Outline: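 Homogeneous whole-cell format. SH-SY5Y cells seeded overnight, dosed with compound (30 min, 37 C, 5% CO2), then given DTNB/acetylthiocholine cocktail for 90 min at 37 C; colorimetric signal.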

[2] = target: Acetylcholinesterase (Homo sapiens) (UniProt P22303); test: Acetylcholinesterase (AChE) small molecule antagonists: enzyme-based qHTS assay (AID 1347397); settings: Potency: AChE enzyme activity inhibition; outcome: AChE enzyme activity inhibition; note: nearly all actives have a fitted effect of over 55% in size; note: potency is the fitted concentration of half-maximal effect
Outline: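 Absorbance-based detection of thiocholine with DTNB served as the read-out. Recombinant human AChE was exposed to compound for 30 min at RT before a 10 min RT incubation with acetylthiocholine.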

[3] = target: Acetylcholinesterase (Homo sapiens) (UniProt P22303); test: Acetylcholinesterase (AChE) small molecule antagonists: enzyme-based qHTS assay with human liver microsomes (AID 1347399); settings: Potency: qHTS inhibition; outcome: qHTS inhibition; note: nearly all actives have a fitted effect of over 60% in size
Outline: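 Recombinant human AChE (50 mU/mL in the enzyme mix) and human liver microsomes (0.25 mg/mL final) were preincubated with compound and NADPH (0.25 mg/mL final) for 30 min at 37 C. Acetylthiocholine/DTNB was then added; thiocholine was read colorimetrically after 10 min at room temperature.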

Chain of Acetylcholinesterase (Homo sapiens) (P22303 whole entry, looked up): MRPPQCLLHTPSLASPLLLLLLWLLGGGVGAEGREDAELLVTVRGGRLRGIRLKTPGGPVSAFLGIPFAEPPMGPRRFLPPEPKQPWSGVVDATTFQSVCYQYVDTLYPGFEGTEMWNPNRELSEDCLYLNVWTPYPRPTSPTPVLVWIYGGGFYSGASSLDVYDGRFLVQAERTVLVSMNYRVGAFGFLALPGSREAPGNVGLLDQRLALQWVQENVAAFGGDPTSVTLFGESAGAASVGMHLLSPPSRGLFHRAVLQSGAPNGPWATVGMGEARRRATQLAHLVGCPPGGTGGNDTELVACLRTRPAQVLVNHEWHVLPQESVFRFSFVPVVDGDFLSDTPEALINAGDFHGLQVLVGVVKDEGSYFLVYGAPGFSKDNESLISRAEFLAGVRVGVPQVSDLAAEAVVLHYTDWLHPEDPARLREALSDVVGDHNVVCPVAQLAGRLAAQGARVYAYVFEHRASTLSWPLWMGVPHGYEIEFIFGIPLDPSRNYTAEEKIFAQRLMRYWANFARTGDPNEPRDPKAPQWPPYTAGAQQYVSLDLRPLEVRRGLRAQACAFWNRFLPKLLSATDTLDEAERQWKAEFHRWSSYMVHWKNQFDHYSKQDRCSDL

CC(=O)[C@H]1CC[C@H]2[C@@H]3C=CC4=CC(=O)CC[C@@]4(C)[C@@H]3CC[C@]12C
Potency [1]: inactive | Potency [2]: inactive | Potency [3]: inactive

CCOC(=O)C(Br)c1ccccc1 (stereo unspecified)
Potency [1]: 71 µM (active) | Potency [2]: inactive | Potency [3]: inactive

COc1cc(N)c(Cl)cc1C(=O)NC1CCN(CCCOc2ccc(F)cc2)CC1OC (stereo unspecified)
Potency [1]: inactive | Potency [2]: inactive | Potency [3]: inactive

COCCO
Potency [1]: inactive | Potency [2]: inactive | Potency [3]: inactive

CN1C[C@H]2c3ccccc3Oc3ccc(Cl)cc3[C@@H]2C1
Potency [1]: inactive | Potency [2]: inactive | Potency [3]: inactive

Cc1c(C)c2c(c(C)c1OC(=O)CCC(=O)OCCO)CC[C@@](C)(CCC[C@H](C)CCC[C@H](C)CCCC(C)C)O2
Potency [1]: inactive | Potency [2]: inactive | Potency [3]: inactive

CN(Cc1cc(Br)cc(Br)c1N)C1CCCCC1
Potency [1]: inactive | Potency [2]: inactive | Potency [3]: inactive

Nc1ccc(C(=O)OCC(O)CO)cc1 (stereo unspecified)
Potency [1]: inactive | Potency [2]: inactive | Potency [3]: inactive

CCOC(=O)COc1ccc2c(c1)CC(NCC(O)c1cccc(Cl)c1)CC2 (stereo unspecified)
Potency [1]: inactive | Potency [2]: inactive | Potency [3]: inactive

C=C1CC[C@H]2C[C@@H]1C2(C)C
Potency [1]: inactive | Potency [2]: inactive | Potency [3]: inactive

Nc1ccn(C2CO[C@H](CO)O2)c(=O)n1 (stereo partly specified)
Potency [1]: inactive | Potency [2]: inactive | Potency [3]: inactive

c1ccc(-c2nc3ccccc3[nH]2)cc1
Potency [1]: inactive | Potency [2]: inactive | Potency [3]: inactive

C[Si](C)(C)C
Potency [1]: inactive | Potency [2]: inactive | Potency [3]: inactive

CCCCOc1ccc(C(=O)CCN2CCCCC2)cc1
Potency [1]: 12.3 µM (active) | Potency [2]: 27.5 µM (active) | Potency [3]: inactive

CN1C(=O)OC(C)(C)C1=O
Potency [1]: inactive | Potency [2]: inactive | Potency [3]: inactive

CC[N+](CC)(CC)CCOC(=O)C(C1CCCC1)C1CCCC1
Potency [1]: inactive | Potency [2]: inactive | Potency [3]: inactive

COCCOC(=O)C1=C(C)NC(C)=C(C(=O)OC/C=C/c2ccccc2)C1c1cccc([N+](=O)[O-])c1 (stereo unspecified)
Potency [1]: inactive | Potency [2]: inactive | Potency [3]: inactive

c1ccc(C(O[C@@H]2CCCN(CCc3ccc4c(c3)OCO4)C2)c2ccccc2)cc1
Potency [1]: inactive | Potency [2]: inactive | Potency [3]: inactive

COc1c(N2C[C@@H]3CCCN[C@@H]3C2)c(F)cc2c(=O)c(C(=O)O)cn(C3CC3)c12
Potency [1]: inactive | Potency [2]: inactive | Potency [3]: inactive

CCN(CC)C(C)CN1c2ccccc2Sc2ccccc21 (stereo unspecified)
Potency [1]: inactive | Potency [2]: inactive | Potency [3]: inactive

NC(=O)c1ncn([C@@H]2O[C@H](CO)[C@@H](O)[C@H]2O)c1O
Potency [1]: inactive | Potency [2]: inactive | Potency [3]: inactive

O=S(=O)(O)c1cc(S(=O)(=O)O)c2ccc3c(S(=O)(=O)O)cc(S(=O)(=O)O)c4ccc1c2c43
activity, negative = inhibition [1]: -7.76% [at 23.6 µM] | activity change, negative = inhibition [2]: -5.03% [at 23.6 µM] | activity change, negative = inhibition [3]: 2.76% [at 23.6 µM]

CCCCCCCCCCCCCC[P+](CCCC)(CCCC)CCCC (tested in a mixture with another compound)
Potency [1]: inactive | Potency [2]: inactive | Potency [3]: inactive

Cc1ccc(NC(=O)c2ccc(CN3CCN(C)CC3)cc2)cc1Nc1nccc(-c2cccnc2)n1
Potency [1]: inactive | Potency [2]: inactive | Potency [3]: inactive

CN(C/C=C/c1ccccc1)Cc1cccc2ccccc12
outcome [1]: inactive | outcome [2]: inactive | outcome [3]: inactive

Nc1ccc([N+](=O)[O-])cc1O
Potency [1]: inactive | Potency [2]: inactive | Potency [3]: inactive

Cc1nccn1-c1ccc(Sc2cccc(C3(C(N)=O)CCOCC3)c2)cc1
outcome [1]: inactive | outcome [2]: inactive | outcome [3]: inactive

CCN(CC)C(=O)c1cc(S(=O)(=O)Cc2ccccc2)c(N2CCC(c3ccccc3)CC2)cc1N(CC)CCN(C)C
Potency [1]: inactive | Potency [2]: inactive | Potency [3]: inactive

CCN(CCCCOC(=O)c1ccc(OC)c(OC)c1)C(C)Cc1ccc(OC)cc1 (stereo unspecified)
Potency [1]: 17.4 µM (active) | Potency [2]: inactive | Potency [3]: inactive

CCCCCN=C(N)N/N=C/c1c[nH]c2ccc(OC)cc12
Potency [1]: inactive | Potency [2]: inactive | Potency [3]: inactive

CC(C)CC(O)Cc1ccccc1 (stereo unspecified)
Potency [1]: inactive | Potency [2]: inactive | Potency [3]: inactive

CCN(CC)c1ccc2c(c1)Oc1cc(N(CC)CC)ccc1C21OC(=O)c2ccccc21
Potency [1]: inactive | Potency [2]: inactive | Potency [3]: inactive

Cc1oc(=O)oc1COC(=O)[C@@H]1N2C(=O)[C@@H](NC(=O)[C@H](N)c3ccccc3)[C@H]2SC1(C)C
Potency [1]: inactive | Potency [2]: inactive | Potency [3]: inactive

N#CSCC(=O)O
Potency [1]: inactive | Potency [2]: inactive | Potency [3]: inactive

CC(O)CCCCn1c(=O)c2c(ncn2C)n(C)c1=O (stereo unspecified)
Potency [1]: inactive | Potency [2]: inactive | Potency [3]: inactive

CCCCCCCCCC(C)C=O (stereo unspecified)
Potency [1]: inactive | Potency [2]: inactive | Potency [3]: inactive

CC1=C(/C=C/C(C)=C/C=C/C(C)=C/C=O)C(C)(C)CCC1
Potency [1]: inactive | Potency [2]: inactive | Potency [3]: inactive

COc1c2occc2c(OC)c2c(=O)cc(C)oc12
Potency [1]: inactive | Potency [2]: inactive | Potency [3]: inactive

CCOC(=O)Nc1ccc(NCc2ccc(F)cc2)nc1N
Potency [1]: inactive | Potency [2]: inactive | Potency [3]: inactive

CN(C)[C@@H](CCOc1cccc2ccccc12)c1ccccc1
Potency [1]: inactive | Potency [2]: inactive | Potency [3]: inactive

CCCCCCCCCCCBr
Potency [1]: inactive | Potency [2]: inactive | Potency [3]: inactive

CC1(c2ccccc2)OC(C(=O)O)=CC1=O (stereo unspecified)
Potency [1]: inactive | Potency [2]: inactive | Potency [3]: inactive
